These results are taken from PubChem BioAssay (Tox21).

A short description of experiment [1]: qHTS RealTime-Glo MT Cell Viability Assay in HEK293 cells - 0 hour (AID 1224880). Further: top concentration of the series differs between compounds; on the % scale 0 is the no-effect control and ±100 the full control effect; nearly all actives have a fitted effect of over 45% in size. A digest of the protocol: (§1)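 Kinetic, non-lysing viability readout. Seed HEK293 (600/well) with reagent, incubate 5 h at 37 C/5% CO2, pin 23 nL compound in DMSO, incubate at 37 C, read luminescence at 0, 8, 16, 24, 32, 40 h.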
In general terms: Quantitative high-throughput screening tests each substance at several concentrations.

Experiment [2] is described as follows: A CellTox Green Cytotoxicity Assay to monitor cytotoxicity in HEK293 cells - 32 hour (AID 1224881). Further: nearly all actives have a fitted effect of over 40% in size. Further: potency means the concentration at half of the fitted maximal effect. An outline of the steps: (§2)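 Real-time, in one plate: 600 HEK293 cells/well with dead-cell DNA dye, pinned compound after 5 h, 37 C incubation over 40 h; viable cells give no appreciable fluorescence.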
A short description of experiment [3]: A CellTox Green Cytotoxicity Assay to monitor cytotoxicity in HepG2 cells - 32 hour (AID 1224883). Further: nearly all actives have a fitted effect of over 50% in size. Further: potency means the concentration at half of the fitted maximal effect. A digest of the protocol:
(§3)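 Cytotoxicity was tracked as dead-cell DNA fluorescence in HepG2 cells treated with test compounds at 37 C; each time-point value comes from one kinetic series spanning 0, 8, 16, 24, 32 and 40 h.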

Experiment [4] is described as follows: A CellTox Green Cytotoxicity Assay to monitor cytotoxicity in HEK293 cells - 8 hour (AID 1224884). Further: nearly all actives have a fitted effect of over 35% in size. Further: potency means the concentration at half of the fitted maximal effect. An outline of the steps: as §2
The nature of experiment [5]: qHTS RealTime-Glo MT Cell Viability Assay in HEK293 cells - 8 hour (AID 1224887). Further: top concentration of the series differs between compounds; on the % scale 0 is the no-effect control and ±100 the full control effect; nearly all actives have a fitted effect of over 50% in size. An outline of the steps:
as §1

Experiment [6] can be described thus: A CellTox Green Cytotoxicity Assay to monitor cytotoxicity in HEK293 cells - 16 hour (AID 1224888). Further: nearly all actives have a fitted effect of over 35% in size. Further: potency means the concentration at half of the fitted maximal effect. A digest of the protocol:
as §2

The nature of experiment [7]: qHTS RealTime-Glo MT Cell Viability Assay in HepG2 cells - 0 hour (AID 1224889). Further: on the % scale 0 is the no-effect control and ±100 the full control effect; nearly all actives have a fitted effect of over 50% in size. A digest of the protocol:
(§4)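 HepG2 suspension premixed with RealTime-Glo reagents is plated at 600 cells per well and left 5 h at 37 C/5% CO2. Compounds in DMSO then go in, and bioluminescence reflecting viable cell number is recorded over 40 h.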

Experiment [8] in a line: A CellTox Green Cytotoxicity Assay to monitor cytotoxicity in HepG2 cells - 8 hour (AID 1224890). Further: nearly all actives have a fitted effect of over 45% in size. Further: potency means the concentration at half of the fitted maximal effect. A digest of the protocol: as §3
Experiment [9] in a line: qHTS assay to identify small molecule antagonists of the estrogen receptor alpha (ER-alpha) signaling pathway using the BG1 cell line in the presence of 0.1 nM 17-beta-estradiol - cell viability counter screen (AID 1259241). Further: on the % scale 0 is the no-effect control and ±100 the full control effect; nearly all actives have a fitted effect of over 40% in size. A digest of the protocol:
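Following 5 days in phenol red-free medium with charcoal-stripped serum, VM7Luc4E2 cells received test compounds alongside 0.1 nM 17beta-estradiol (final) at 37C for 22 hr. Live cells were then quantified via protease-substrate fluorescence.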

Experiment [10] in a line: qHTS assay to identify small molecule antagonists of the androgen receptor (AR) signaling pathway using the MDA cell line in the presence of 0.5 nM R1881 - cell viability counter screen (AID 1259242). Further: on the % scale 0 is the no-effect control and ±100 the full control effect; nearly all actives have a fitted effect of over 45% in size. An outline of the steps: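 Cells seeded at 3,000/well and allowed 5 hr at 37C, 0% CO2 before compound transfer and R1881 (0.5 nM final) addition; 16 hr later, live-cell protease fluorescence indicated cytotoxicity.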

Experiment [11] deals with Estrogen receptor (Homo sapiens) (UniProt P03372). Description: qHTS assay to identify small molecule antagonists of the estrogen receptor alpha (ER-alpha) signaling pathway using the BG1 cell line in the presence of 0.1 nM 17-beta-estradiol (AID 1259244). Further: on the % scale 0 is the no-effect control and ±100 the full control effect; nearly all actives have a fitted effect of over 50% in size. A digest of the protocol:
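Luciferase signal from VM7Luc4E2 ERE-reporter cells, co-dosed with test compound and 0.1 nM final 17beta-estradiol for 22 h, read with ONE-Glo.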

Experiment [12] can be described thus: qHTS assay to identify small molecule HDAC inhibitors (AID 1259364).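 Further: wild-type HCT-116 cells with endogenous class I/II HDAC activity; top concentration of the series differs between compounds; on the % scale 0 is the no-effect control and ±100 the full control effect; nearly all actives have a fitted effect of over 45% in size.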 An outline of the steps:
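HCT-116 wt cells, 1,500/well, overnight attach. Compounds (DMSO) 2 h, 37 °C. HDAC-Glo I/II, 30 min RT. Luminescence.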

Experiment [13] is described as follows: qHTS assay to identify small molecule HDAC inhibitors - cell viability counter screen (AID 1259365). A digest of the protocol: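 HCT-116 wild-type, overnight attachment; 2hr drug exposure, 37C; CellTiter-Glo luminescent ATP readout after 30min RT.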
Experiment [14] is described as follows: qHTS assay to identify small molecule agonists of the sonic hedgehog signaling (Shh) pathway - cell viability counter screen (AID 1259366). A digest of the protocol: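 Compounds in DMSO were pin-transferred onto 3T3 Gli1-Luc cells that had settled 4hr; plates then stood 24hr at 37C and 5% CO2. One hour before the end, CellTiter-Fluor was added and fluorescence recorded.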

Experiment [15] can be described thus: qHTS assay to identify small molecule antagonists of the sonic hedgehog signaling (Shh) pathway - cell viability counter screen (AID 1259367). Further: on the % scale 0 is the no-effect control and ±100 the full control effect; nearly all actives have a fitted effect of over 55% in size. An outline of the steps: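 Conditioned medium drove Shh signaling in 3T3 Gli1-Luc cells exposed to compounds at 37C and 5% CO2. Viability was determined from CellTiter-Fluor fluorescence, with reagent incubated 1 hr after 23 hr of treatment.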

The nature of experiment [16]: qHTS RealTime-Glo MT Cell Viability Assay in HEK293 cells - 24 hour (AID 1224886). An outline of the steps: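 Reads taken at 0, 8, 16, 24, 32 and 40 h from the same wells. HEK293 cells (600/well) carried RealTime-Glo reagents from seeding, with compound added after a 5 h settle at 37 C.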
Experiment [17] can be described thus: qHTS assay to identify small molecule phospholipidosis (PLD) inducers (AID 1259344; active means well fitted curve in the direction sought with a large enough effect; an effect the other way counts as inactive or inconclusive; further: on the % scale 0 is the no-effect control and ±100 the full control effect). A digest of the protocol:
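After 4 h attachment on collagen I, HepG2 cells were dosed with compound alongside LipidTOX Red, kept 24 h at 37 C, fixed, and imaged for lamellar phospholipid pits.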

Experiment [18] in a line: qHTS RealTime-Glo MT Cell Viability Assay in HepG2 cells - 16 hour (AID 1224885). An outline of the steps:
as §4

Experiment [19] in a line: A CellTox Green Cytotoxicity Assay to monitor cytotoxicity in HepG2 cells - 0 hour (AID 1224882). Further: on the % scale 0 is the no-effect control and ±100 the full control effect; nearly all actives have a fitted effect of over 35% in size. A digest of the protocol:
as §3

Experiment [20] deals with Androgen receptor (Homo sapiens) (UniProt P10275). Description: qHTS assay to identify small molecule antagonists of the androgen receptor (AR) signaling pathway using the MDA cell line in the presence of 0.5 nM R1881 (AID 1259243). An outline of the steps:
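Luminescence from an AR/GR-responsive MMTV-luciferase construct in MDA-kb2 breast carcinoma cells, read 30 min after ONE-Glo, following 16 hr co-treatment with compounds and 0.5 nM R1881.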

Values without a mark were called inactive. Records with an inconclusive call do not appear. The source made the active and inactive calls. Unless noted, the call rests on the fitted dose curve; in most records, active means well fitted curve in the direction sought with a large enough effect in the repeat runs; inconclusive means weak or mixed curves; inactive means no such curve, though single readings can be large; an effect the other way counts as inactive or inconclusive.

Sequence of Estrogen receptor (Homo sapiens) (P03372 whole entry, looked up): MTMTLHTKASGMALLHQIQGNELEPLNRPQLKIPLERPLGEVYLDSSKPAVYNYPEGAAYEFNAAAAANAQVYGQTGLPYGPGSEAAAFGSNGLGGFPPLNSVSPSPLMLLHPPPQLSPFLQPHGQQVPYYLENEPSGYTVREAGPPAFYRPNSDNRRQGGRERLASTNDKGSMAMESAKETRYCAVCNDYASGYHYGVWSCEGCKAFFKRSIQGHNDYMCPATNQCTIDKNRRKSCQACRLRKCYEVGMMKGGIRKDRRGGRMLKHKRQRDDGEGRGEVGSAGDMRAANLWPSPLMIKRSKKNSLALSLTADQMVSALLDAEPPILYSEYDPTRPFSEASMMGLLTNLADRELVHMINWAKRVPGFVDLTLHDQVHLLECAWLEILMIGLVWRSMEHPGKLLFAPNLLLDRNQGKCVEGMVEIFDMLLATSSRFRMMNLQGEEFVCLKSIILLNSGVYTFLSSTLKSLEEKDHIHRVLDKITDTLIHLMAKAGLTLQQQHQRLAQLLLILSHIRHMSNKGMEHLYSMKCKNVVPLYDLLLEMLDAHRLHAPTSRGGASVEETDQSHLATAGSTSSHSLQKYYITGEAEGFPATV
Sequence of Androgen receptor (Homo sapiens) (P10275 whole entry, looked up): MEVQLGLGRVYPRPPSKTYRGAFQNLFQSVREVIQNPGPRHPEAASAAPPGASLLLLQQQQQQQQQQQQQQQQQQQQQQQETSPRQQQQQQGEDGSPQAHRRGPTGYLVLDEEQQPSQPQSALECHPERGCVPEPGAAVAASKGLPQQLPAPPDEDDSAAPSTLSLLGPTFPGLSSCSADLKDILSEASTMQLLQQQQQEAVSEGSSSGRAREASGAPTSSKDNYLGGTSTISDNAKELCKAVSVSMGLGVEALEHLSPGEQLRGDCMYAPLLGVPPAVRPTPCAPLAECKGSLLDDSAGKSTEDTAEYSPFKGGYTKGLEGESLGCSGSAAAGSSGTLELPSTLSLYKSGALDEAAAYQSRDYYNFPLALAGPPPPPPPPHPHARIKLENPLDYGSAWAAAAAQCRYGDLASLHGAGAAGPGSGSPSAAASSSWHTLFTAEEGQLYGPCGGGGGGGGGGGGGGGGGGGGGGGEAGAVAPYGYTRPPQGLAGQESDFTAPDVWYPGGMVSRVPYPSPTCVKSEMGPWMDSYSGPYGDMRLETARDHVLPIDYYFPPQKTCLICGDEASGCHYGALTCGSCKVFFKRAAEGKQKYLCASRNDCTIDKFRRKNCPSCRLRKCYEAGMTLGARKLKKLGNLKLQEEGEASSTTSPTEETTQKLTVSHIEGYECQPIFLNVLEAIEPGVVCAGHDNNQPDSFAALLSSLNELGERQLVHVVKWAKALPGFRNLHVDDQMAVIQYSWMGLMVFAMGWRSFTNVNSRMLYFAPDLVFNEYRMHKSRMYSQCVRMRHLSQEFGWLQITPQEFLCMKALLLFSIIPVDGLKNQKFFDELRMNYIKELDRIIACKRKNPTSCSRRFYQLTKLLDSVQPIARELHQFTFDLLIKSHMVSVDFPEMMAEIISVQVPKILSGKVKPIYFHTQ

Consider `O=C1OC(=O)c2cc([N+](=O)[O-])ccc21`, for which the molecule was called inactive in experiment [1], in experiment [9], in [10], in experiment [11], in [13] and in [15]. The Potency entry in experiment [2], in experiment [3], in experiment [4], in [5], in [6] and in experiment [7] was “inactive” each time. In addition, the Potency entry in experiment [8], in experiment [12] and in [14] was “inactive” throughout.
For the molecule `COc1cc(C(=O)N2CCOCC2)cc(OC)c1OC`, the molecule was called inactive in [1], in experiment [9], in experiment [10], in experiment [13] and in [15]. The Potency result in [2], in [3], in experiment [4], in [16], in [5] and in experiment [6] was “inactive” each time. In addition, the Potency entry in experiment [7], in experiment [8], in experiment [17], in [12] and in [14] was “inactive” each time.
`Cc1onc(-c2ccccc2)c1-c1ccc(S(N)(=O)=O)cc1`: the molecule was classed as inactive in [1], in experiment [18], in experiment [9], in experiment [10], in experiment [13] and in [15]. Moreover, the Potency entry in experiment [2], in [3], in experiment [4], in [6], in [7] and in experiment [8] was “inactive” throughout. Moreover, the Potency result in experiment [17] and in [12] was “inactive” throughout.
As to `Nc1ccn(C2CO[C@H](CO)O2)c(=O)n1` (stereo not given in full), the molecule was called inactive in [1], in [18], in [9], in experiment [10], in experiment [11] and in experiment [13]. Further, in experiment [15], the molecule was called inactive. Moreover, the Potency in experiment [2] was 19 µM (active); in experiment [3], 5.35 µM (active); in experiment [4], 16.9 µM (active); in experiment [6] it was 19 µM (active); in [8], 19 µM (active). Moreover, the Potency result in experiment [5], in [7] and in experiment [12] was “inactive” in each case. Further, the PLD induction in experiment [17] is 4.48% [at 7.66 µM].
For `O=C(O)Cc1cc(I)c(Oc2cc(I)c(O)c(I)c2)c(I)c1`, the result in experiment [1], in [18], in experiment [9], in [10], in experiment [13] and in [15] was inactive. Further, the Potency entry in [19], in [3], in experiment [4], in experiment [16], in experiment [5] and in experiment [6] was “inactive” each time. The Potency entry in experiment [7], in experiment [8], in experiment [12] and in experiment [14] was “inactive” in each case.
Turning to `C=C(C)C1CC=C(C)C(O)C1` (stereo not given), the result in experiment [1], in experiment [18], in experiment [9], in experiment [10], in experiment [11] and in experiment [13] was inactive. For the same molecule, in experiment [15], the outcome was inactive. Also, the Potency result in [19], in experiment [3], in [4], in [16], in experiment [5] and in [6] was “inactive” in each case. Further, the Potency result in experiment [7], in [8] and in experiment [14] was “inactive” throughout.
As for `CC(C)COC(=O)C(C)C`, the call in experiment [1], in experiment [18], in experiment [9], in [10], in experiment [11] and in experiment [15] was inactive. For the same molecule, the Potency result in experiment [2], in experiment [3], in experiment [4], in experiment [5], in [6] and in experiment [7] was “inactive” in each case. The Potency entry in experiment [8], in experiment [12] and in experiment [14] was “inactive” each time.
`CC1(C)OC(=O)Nc2ccc(Br)cc21`: the result in experiment [1], in experiment [18], in experiment [9], in [10], in experiment [11] and in experiment [13] was inactive. The call in experiment [15] was inactive. The Potency result in [19], in experiment [3], in experiment [4], in [16], in experiment [5] and in experiment [6] was “inactive” throughout. Besides, the Potency entry in experiment [7], in [8] and in experiment [14] was “inactive” in each case. Besides, in [20], the Potency is 9.44 µM (active).
